Assay results taken from the antibiotic and cytotoxicity screens of Wong et al. (2023).
In all, about 39,000 compounds went through this assay and about 3,300 (8.5%) were called active. The sample holds actives, similar compounds and a random draw of the others, so the mix is not that of the screen.

System: HepG2
Test: cytotoxicity call (relative viability < 0.9)
Settings: 10 µM

For COc1cccc(S(=O)(=O)N(C)C[C@H]2Oc3ncc(-c4cccc(C(=O)N(C)C)c4)cc3C(=O)N([C@H](C)CO)C[C@@H]2C)c1, which cytotoxicity call is on record?
The cytotoxicity call was “inactive”.

How did the cytotoxicity call turn out when COC(=O)[C@@H](NC(=O)Cn1cc(C(=O)NO)nn1)c1ccccc1 was run?
The cytotoxicity call was “active”.

Which cytotoxicity call does the source give for Cc1noc(C)c1NC(=O)Nc1ccc2c(c1)C(=O)N([C@@H](C)CO)C[C@H](C)[C@@H](CN(C)C(=O)Cc1ccccc1)OCCCC[C@H](C)O2 here?
The cytotoxicity call was “inactive”.

How did the cytotoxicity call turn out when COCC#Cc1ccc([C@@H]2[C@@H](CO)N3C(=O)CN(C(=O)C4CCOCC4)C[C@@H]23)cc1 was run?
Its cytotoxicity call is “inactive”.

With C[C@H](CO)N1C[C@H](C)[C@H](CN(C)C(=O)Nc2cccc3ccccc23)OCCCC[C@H](C)Oc2ccc(NC(=O)NC3CCCCC3)cc2C1=O as the compound, how does the cytotoxicity call read?
The cytotoxicity call was “active”.

COc1oc(C(=O)NC2CCCCC2)c(-c2ccc(Cl)cc2)c1S(=O)(=O)c1ccc(Br)cc1 was tested. Which cytotoxicity call did it give?
Its cytotoxicity call is “inactive”.

C[C@H](CO)N1C[C@H](C)[C@H](CN(C)Cc2ccc(C(=O)Nc3ccccc3N)cc2)Oc2ccc(NC(=O)C3CCCCC3)cc2CC1=O was tested. Which cytotoxicity call did it give?
The cytotoxicity call was “inactive”.

For O=C(C[C@@H]1C[C@@H]2c3cc(NC(=O)c4ccc5c(c4)OCO5)ccc3O[C@@H]2[C@@H](CO)O1)NCCc1ccccc1, which cytotoxicity call is on record?
The cytotoxicity call was “inactive”.

COCC(=O)N(C)C[C@H]1Oc2cc(C#CCC3CCCC3)ccc2S(=O)(=O)N([C@H](C)CO)C[C@H]1C was tested. Which cytotoxicity call did it give?
The cytotoxicity call was “inactive”.

Which cytotoxicity call does the source give for C[C@@H]1CCCCO[C@@H](CN(C)C)[C@@H](C)CN([C@H](C)CO)C(=O)c2cc(NC(=O)Nc3ccc(C(F)(F)F)cc3)ccc2O1 here?
Its cytotoxicity call is “active”.

How did the cytotoxicity call turn out when C[C@@H]1CN([C@H](C)CO)C(=O)c2cc(NC(=O)Nc3ccccc3)ccc2O[C@@H](C)CCCCO[C@H]1CN(C)Cc1ccc2c(c1)OCO2 was run?
The cytotoxicity call was “inactive”.

Which cytotoxicity call does the source give for COc1cc([C@@H]2c3cc4c(cc3[C@@H](O[C@@H]3O[C@@H]5CO[C@@H](C)O[C@H]5[C@H](O)[C@H]3O)[C@H]3COC(=O)[C@H]23)OCO4)cc(OC)c1O here?
Its cytotoxicity call is “active”.

Which cytotoxicity call does the source give for C[C@H](CO)N1C[C@H](C)[C@H](CN(C)C(=O)Nc2ccc3c(c2)OCO3)OCCCC[C@H](C)Oc2ccc(NS(=O)(=O)c3ccc(F)cc3)cc2C1=O here?
Its cytotoxicity call is “inactive”.

Which cytotoxicity call does the source give for C[C@@H]1CN([C@H](C)CO)C(=O)c2cccc(NC(=O)Nc3ccc4c(c3)OCO4)c2O[C@H]1CN(C)C(=O)Nc1ccc(C(F)(F)F)cc1 here?
The cytotoxicity call was “inactive”.

With C[C@@H]1CN([C@H](C)CO)C(=O)CCCn2nncc2CO[C@@H]1CN(C)C(=O)c1ccc(N2CCN(C)CC2)cc1 as the compound, how does the cytotoxicity call read?
The cytotoxicity call was “inactive”.

Cc1ccc(S(=O)(=O)N(C)C[C@H]2Oc3ccc(NC(=O)Nc4ccc(C(F)(F)F)cc4)cc3CC(=O)N([C@H](C)CO)C[C@@H]2C)cc1 was tested. Which cytotoxicity call did it give?
Its cytotoxicity call is “inactive”.

With C[C@@H]1CN([C@@H](C)CO)C(=O)c2cc(NS(=O)(=O)c3cn(C)cn3)ccc2O[C@@H](C)CCCCO[C@@H]1CN(C)S(=O)(=O)c1cn(C)cn1 as the compound, how does the cytotoxicity call read?
Its cytotoxicity call is “inactive”.

COc1ccc(CN(C)C[C@H]2Oc3ccc(NC(=O)Nc4cccc5ccccc45)cc3C(=O)N([C@@H](C)CO)C[C@H]2C)cc1 was tested. Which cytotoxicity call did it give?
Its cytotoxicity call is “inactive”.

How did the cytotoxicity call turn out when CCC[C@H](NC(=O)[C@@H]1[C@H]2CCC[C@H]2CN1C(=O)[C@@H](NC(=O)[C@@H](NC(=O)c1cnccn1)C1CCCCC1)C(C)(C)C)C(=O)C(=O)NC1CC1 was run?
The cytotoxicity call was “active”.

For C[C@@H]1CN([C@@H](C)CO)C(=O)c2cc(NC(=O)CCCCCC(=O)Nc3ccccc3N)ccc2O[C@@H]1CN(C)C(=O)Nc1ccc(C(F)(F)F)cc1, which cytotoxicity call is on record?
The cytotoxicity call was “inactive”.

For C[C@H]1CN([C@@H](C)CO)C(=O)c2cc(NC(=O)Nc3ccc(C(F)(F)F)cc3)ccc2O[C@H]1CN(C)Cc1ccncc1, which cytotoxicity call is on record?
Its cytotoxicity call is “inactive”.

COc1ccc(NC(=O)[C@H]2[C@@H](c3ccc(C)cc3)CC(=O)N2C(=O)OCc2ccccc2)c2ncccc12 was tested. Which cytotoxicity call did it give?
The cytotoxicity call was “active”.

With C[C@@H]1CN([C@H](C)CO)C(=O)c2cc(NC(=O)CCCN(C)C)ccc2O[C@H]1CN(C)Cc1ccccc1 as the compound, how does the cytotoxicity call read?
The cytotoxicity call was “inactive”.

With COc1ccc2c3c(n(c2c1)C)[C@@H](CO)N(Cc1cc(cc(c1)OC)OC)C[C@]13CCN(CC1)S(=O)(=O)c1cn(cn1)C as the compound, how does the cytotoxicity call read?
Its cytotoxicity call is “inactive”.

With Cc1ccnc(-n2c(C)ccc2C)c1 as the compound, how does the cytotoxicity call read?
The cytotoxicity call was “inactive”.

For CO[C@@H]1CN(C)C(=O)c2ccc(NS(=O)(=O)c3cn(C)cn3)cc2OC[C@H](C)N(CCC(F)(F)F)C[C@@H]1C, which cytotoxicity call is on record?
Its cytotoxicity call is “inactive”.

For Cn1cnc([N+](=O)[O-])c1Cl, which cytotoxicity call is on record?
The cytotoxicity call was “inactive”.

Which cytotoxicity call does the source give for C[C@H](CO)N1C[C@H](C)[C@H](CN(C)Cc2ccc(-c3ccccc3)cc2)Oc2ccc(NC(=O)Nc3ccc(F)cc3)cc2CC1=O here?
Its cytotoxicity call is “active”.

Which cytotoxicity call does the source give for Cc1noc(C)c1S(=O)(=O)Nc1ccc2c(c1)CC(=O)N([C@@H](C)CO)C[C@H](C)[C@@H](CN(C)S(=O)(=O)c1ccc(Cl)cc1)O2 here?
The cytotoxicity call was “inactive”.

How did the cytotoxicity call turn out when COc1ccc(S(=O)(=O)Nc2ccc3c(c2)C(=O)N([C@@H](C)CO)C[C@H](C)[C@@H](CN(C)Cc2ccc(-c4ccccc4)cc2)O3)cc1 was run?
The cytotoxicity call was “active”.

O=C(CN1CCOCC1)N[C@H]1CC[C@@H](CCNC(=O)C2CCC2)O[C@@H]1CO was tested. Which cytotoxicity call did it give?
Its cytotoxicity call is “inactive”.

How did the cytotoxicity call turn out when COc1ccc(CN(C)C[C@@H]2OCCCC[C@H](C)Oc3ccc(NC(=O)Nc4c(C)noc4C)cc3C(=O)N([C@H](C)CO)C[C@H]2C)cc1 was run?
Its cytotoxicity call is “inactive”.

With Cc1noc(C)c1S(=O)(=O)Nc1ccc2c(c1)C(=O)N([C@@H](C)CO)C[C@@H](C)[C@H](CN(C)C(=O)Nc1ccc(C(F)(F)F)cc1)OCCCC[C@H](C)O2 as the compound, how does the cytotoxicity call read?
The cytotoxicity call was “inactive”.

For CO[C@H]1O[C@H](CO)[C@@H](OC(=O)Nc2ccccc2)[C@@H]2OC(=O)[C@@H](Cc3ccc4ccccc4c3)C/C=C/C[C@H](Cc3ccc4ccccc4c3)C(=O)O[C@@H]12, which cytotoxicity call is on record?
The cytotoxicity call was “inactive”.

For Cc1cc(Oc2ccnc3cc(Cl)ccc23)ccc1Cl, which cytotoxicity call is on record?
The cytotoxicity call was “inactive”.

C[C@@H]1CN([C@@H](C)CO)C(=O)c2cc(NS(=O)(=O)c3cccs3)ccc2O[C@@H](C)CCCCO[C@H]1CN(C)C(=O)Nc1ccc(F)cc1 was tested. Which cytotoxicity call did it give?
The cytotoxicity call was “inactive”.

How did the cytotoxicity call turn out when COc1ccsc1C(N)=O was run?
The cytotoxicity call was “inactive”.

COc1ccc(S(=O)(=O)N(C)C[C@@H]2Oc3ccc(NC(=O)Nc4cccc(C(F)(F)F)c4)cc3CC(=O)N([C@@H](C)CO)C[C@@H]2C)cc1Cl was tested. Which cytotoxicity call did it give?
Its cytotoxicity call is “active”.

CC(C)NC(=O)Nc1cccc2c1O[C@@H](CN(C)Cc1ccc(Oc3ccccc3)cc1)[C@H](C)CN([C@H](C)CO)C2=O was tested. Which cytotoxicity call did it give?
Its cytotoxicity call is “inactive”.

C[C@H](CO)N1C[C@H](C)[C@@H](CN(C)Cc2ccc3c(c2)OCO3)OCCCC[C@H](C)Oc2ccc(NC(=O)Cc3ccccc3)cc2C1=O was tested. Which cytotoxicity call did it give?
The cytotoxicity call was “inactive”.

With C[C@@H]1CN([C@@H](C)CO)S(=O)(=O)c2ccc(Br)cc2O[C@H]1CN(C)C(=O)C1CCCCC1 as the compound, how does the cytotoxicity call read?
The cytotoxicity call was “inactive”.

With COc1cc(OC)cc(C(=O)Nc2nc(-c3ccc4c(c3)CCN4C(=O)CN3CCOCC3)cs2)c1 as the compound, how does the cytotoxicity call read?
Its cytotoxicity call is “inactive”.

C[C@@H]1CCCCO[C@@H](CN(C)C(=O)Nc2cccc3ccccc23)[C@@H](C)CN([C@H](C)CO)C(=O)c2cc(NS(=O)(=O)c3cccs3)ccc2O1 was tested. Which cytotoxicity call did it give?
Its cytotoxicity call is “inactive”.

How did the cytotoxicity call turn out when N=c1c(C(=O)NC[C@H]2CCCO2)cc2c(=O)n3ccccc3nc2n1CCCN1CCOCC1 was run?
Its cytotoxicity call is “inactive”.

How did the cytotoxicity call turn out when CC(C)C#Cc1cnc2c(c1)C(=O)N([C@@H](C)CO)C[C@@H](C)[C@@H](CN(C)C(=O)c1ccc3c(c1)OCO3)O2 was run?
The cytotoxicity call was “inactive”.

COc1cccc(NC(=O)N[C@H]2CC[C@@H](CC(=O)N3CCOCC3)O[C@@H]2CO)c1 was tested. Which cytotoxicity call did it give?
The cytotoxicity call was “inactive”.

For C[C@H]1CN([C@@H](C)CO)C(=O)c2cccc(NS(C)(=O)=O)c2O[C@@H]1CN(C)C(=O)Nc1ccccc1, which cytotoxicity call is on record?
Its cytotoxicity call is “inactive”.

Which cytotoxicity call does the source give for CCC(=O)N1CCN(c2ccc(-n3c(=O)ccc4cnc5ccc(-c6cnc7ccccc7c6)cc5c43)cc2C(F)(F)F)CC1 here?
The cytotoxicity call was “active”.

Oc1c(Cl)cc(Cl)cc1Sc1cc(Cl)cc(Cl)c1O was tested. Which cytotoxicity call did it give?
The cytotoxicity call was “active”.

How did the cytotoxicity call turn out when C[C@@H]1CN([C@@H](C)CO)C(=O)Cc2cc(NS(=O)(=O)c3ccccc3)ccc2O[C@@H]1CN(C)S(=O)(=O)c1ccc(F)cc1 was run?
Its cytotoxicity call is “inactive”.

Which cytotoxicity call does the source give for CC(C)NC(=O)N[C@@H]1C=C[C@@H](CC(=O)O)O[C@H]1CO here?
The cytotoxicity call was “inactive”.

With C[C@H]1CCCCO[C@H](CN(C)C(=O)Nc2ccc(C(F)(F)F)cc2)[C@@H](C)CN([C@@H](C)CO)C(=O)c2cc(NC(=O)Nc3ccccc3)ccc2O1 as the compound, how does the cytotoxicity call read?
Its cytotoxicity call is “inactive”.

CC(C)NC(=O)Nc1ccc2c(c1)C(=O)N([C@@H](C)CO)C[C@H](C)[C@H](CN(C)Cc1ccc(C(F)(F)F)cc1)OCCCC[C@@H](C)O2 was tested. Which cytotoxicity call did it give?
Its cytotoxicity call is “active”.

How did the cytotoxicity call turn out when C[C@H](CO)N1C[C@H](C)[C@H](CN(C)S(=O)(=O)c2cn(C)cn2)Oc2ccc(NS(=O)(=O)c3cn(C)cn3)cc2CC1=O was run?
Its cytotoxicity call is “inactive”.

Which cytotoxicity call does the source give for C[C@H](CO)N1C[C@H](C)[C@H](CN(C)Cc2ccc(C(=O)Nc3ccccc3N)cc2)Oc2c(NS(=O)(=O)c3ccc(Cl)cc3)cccc2C1=O here?
Its cytotoxicity call is “active”.

For C[C@H](C(=O)O)N1CCCC1=O, which cytotoxicity call is on record?
The cytotoxicity call was “inactive”.

How did the cytotoxicity call turn out when Cc1ccc2nc(/N=C/c3ccc(Cl)cc3Cl)sc2c1 was run?
The cytotoxicity call was “inactive”.

With COCN(C#N)c1nc(N(C)C)nc(N(C)C)n1 as the compound, how does the cytotoxicity call read?
Its cytotoxicity call is “inactive”.

COc1ccc(S(=O)(=O)Nc2ccc3c(c2)C(=O)N([C@@H](C)CO)C[C@@H](C)[C@H](CN(C)Cc2ccc(C(F)(F)F)cc2)OCCCC[C@@H](C)O3)cc1 was tested. Which cytotoxicity call did it give?
Its cytotoxicity call is “active”.

With COc1ccccc1CN1C(=O)c2ccccc2[C@@]2(Cc3ccccc3N(C3CC3)C2=O)[C@@H]1c1ccc(CO)cc1 as the compound, how does the cytotoxicity call read?
The cytotoxicity call was “inactive”.

With COCC(=O)Nc1ccc2c(c1)C(=O)N(C)[C@H]1CC[C@H](CC(=O)N3CCc4ccccc4C3)O[C@H]1CO2 as the compound, how does the cytotoxicity call read?
Its cytotoxicity call is “active”.
